# Results filed as inconclusive are left out. Activity calls are given as the source filed them. The call rests on the fitted dose curve; in most records, active means well fitted activation curve with a large enough effect in the repeat runs; inconclusive means weak or mixed curves; inactive means flat fitted curve, though single readings scatter.
# Experiment: Caspase-3/7 induction in HepG2 cells by small molecules, qHTS assay (AID 1346978); further: nearly all actives have a fitted effect of over 15% in size
# Conditions: HepG2 caspase-3/7 activation, Caspase-Glo luminescence, 17 h; series mostly up to 92.4 µM; caspase activation: at the top concentration
# Description: National Center for Advancing Translational Sciences [NCATS] NIH Chemical Genomics Center [NCGC] U.S. Environmental Protection Agency [EPA] National Institutes of Environmental Health Sciences [NIEHS] National Toxicology Program [NTP] Assay overview: Apoptosis is a process of programmed cell death and plays a central role in the development of multicellular organisms. It is a highly regulated process and induces cell death by activating caspases, which are the members of cysteine aspartic acid-specific protease (caspase) family. Caspases involved in apoptosis are classified by their mechanism of action as initiator caspases (caspase-2, -8, -9 and -10) and executioner caspases (caspase-3, -6, and -7). Inhibition of apoptosis results in number of cancers, autoimmune diseases, inflammatory diseases and viral infection. To identify small molecule compounds that induce apoptosis, a homogeneous, luminescent Caspase-Glo 3/7 assay was used. Wild type HepG2 cells were used to screen Tox21 libraries for identifying caspase-3/7 activity inducers.
# Assay Protocol Summary: HepG2 cells were dispensed at 2,000 per well in 5uL of culture medium into white solid bottom 1536-well plates (Corning Life Sciences, Corning, NY) using a Multidrop Combi (Thermo Scientific, Waltham, MA) dispenser. The assay plates were incubated at 37 C and 5% CO2 for 5hr, and then 23nL of compounds dissolved in DMSO and positive control were transferred using a Pintool station (Wako, San Diego, CA). The assay plates were incubated at 37C and 5% CO2 for 17hr. For caspase-3/7 activity read, 4uL of Caspase-Glo 3/7 reagent (Promega Corporation, Madison, WI) was added to each well of the assay plates using Flying Reagent Dispenser (FRD, Aurora Discovery, San Diego, CA) and incubated the assay plates at room temperature for 30min. The luminescence signal was quantified using a ViewLux plate reader (Perkin Elmer, Shelton, CT).
# On the % scale 0 is the no-effect control and ±100 the full control effect.
Structure (SMILES),caspase activation,Potency
CC(C(=O)O)c1ccc2c(c1)[nH]c1ccc(Cl)cc12 (stereo not given),-8.51% [at 42.5 µM] (inactive),–
O=C(Nc1ccc2c(O)c(N=Nc3ccc(N=Nc4ccc(S(=O)(=O)O)cc4)cc3)c(S(=O)(=O)O)cc2c1)c1ccccc1,-0.745% (inactive),–
CCCCCCCCCCCC(=O)OCC(C)OC(=O)CCCCC(=O)O (stereo not given),0.942% [at 42.5 µM] (inactive),–
CCCc1ccc(OCC(=O)N2CCN(C(=O)COc3ccc(CCC)cc3OC)CC2)c(OC)c1,0.609% [at 42.5 µM] (inactive),–
Cc1nc2n(c(=O)c1CCN1CCC(c3noc4cc(F)ccc34)CC1)CCCC2,-0.905% [at 42.5 µM] (inactive),–
OC1CCC(C2CCCCC2)CC1 (stereo not given),1.22% (inactive),–
Nc1cc(Cl)c(O)c(Cl)c1,0.0291% (inactive),–
CCCCCc1ccc(Cl)cc1,-0.273% (inactive),–
Cl[Si](Cl)(c1ccccc1)c1ccccc1,0.255% (inactive),–
CN1CCN(Cc2cc(-c3ccc4[nH]c(=O)oc4c3)co2)[C@@H](c2ccc(F)cc2)C1,4.52% (inactive),–
CCCC(=O)OCCc1ccccc1,0.581% (inactive),–
C=C(CC)C(=O)c1ccc(OCC(=O)O)c(Cl)c1Cl,–,inactive
COc1ccc2c(c1)c(CC(=O)OC/C=C(\C)CC/C=C(\C)CCC=C(C)C)c(C)n2C(=O)c1ccc(Cl)cc1,-0.577% [at 42.5 µM] (inactive),–
CC1=CCC(=C(C)C)CC1,-0.325% (inactive),–
O=C(O)c1cc(N=Nc2ccc([N+](=O)[O-])cc2)ccc1O,-13.4% (inactive),–
NC(=O)c1cccc([N+](=O)[O-])c1,-1.44% (inactive),–
C=C(C)C(=O)OCCCCCCCCCC,-6.91% (inactive),–
CCC(C)n1ncn(-c2ccc(N3CCN(c4ccc(OC[C@H]5CO[C@](Cn6cncn6)(c6ccc(Cl)cc6Cl)O5)cc4)CC3)cc2)c1=O (stereo not given in full),-3.06% [at 42.5 µM] (inactive),–
O=C1CCc2ccc(OCCCCN3CCN(c4cccc(Cl)c4Cl)CC3)cc2N1,5.92% [at 42.5 µM] (inactive),–
Cc1cccc2cccnc12,1.12% (inactive),–

Structure (SMILES),caspase activation,Potency
C=CC(C)(CCC=C(C)C)OC=O (stereo not given),-0.269% (inactive),–
CC(C)(c1cc(Br)c(OCC(Br)CBr)c(Br)c1)c1cc(Br)c(OCC(Br)CBr)c(Br)c1 (stereo not given),-1.24% [at 42.5 µM] (inactive),–
O=C1C(c2[nH]c3ccc(S(=O)(=O)O)cc3c2O)=Nc2ccc(S(=O)(=O)O)cc21,-3.21% (inactive),–
CN1CCN2c3ccccc3Cc3ccccc3C2C1 (stereo not given),2.01% [at 42.5 µM] (inactive),–
CCc1cccc(CC)c1NC(=O)CN(CC(=O)O)CC(=O)O,1.72% [at 42.5 µM] (inactive),–
CCC(CC)(CC(=O)Nc1cccc(/C=C/c2nc(C3CCC3)cs2)c1)C(=O)O,-3.87% [at 42.5 µM] (inactive),–
Cc1cc(C(C#N)c2ccc(Cl)cc2)c(Cl)cc1NC(=O)c1cc(I)cc(I)c1O (stereo not given),-10.9% [at 42.5 µM] (inactive),–
O=C(O)CN(CCN(CC(=O)O)CC(=O)O)CC(=O)O,-0.861% [at 3.27 µM] (inactive),–
Nc1nc(-c2ccccc2)cs1,-7.46% (inactive),–
CCCCCCC1CCCC(=O)O1 (stereo not given),0.0876% (inactive),–
COC(=O)c1ccccc1OC,0.48% (inactive),–
Cc1ccc(C(=O)O)cc1,-0.793% (inactive),–
CCN(CC)c1ccc2c(-c3ccc(S(=O)(=O)O)cc3S(=O)(=O)[O-])c3ccc(=[N+](CC)CC)cc-3oc2c1,-7.43% (inactive),–
COc1ccc(-c2coc3cc(O)ccc3c2=O)cc1,-20.5% (inactive),–
C[C@@H](O)[C@H](N)C(=O)O,-1.24% [at 19 µM] (inactive),–
CCOC(=O)NNc1ccc(N(CC)CC(C)O)nn1 (stereo not given),1.61% [at 42.5 µM] (inactive),–
NC(=S)NC(N)=S,0.461% (inactive),–
Cc1cccc(C)c1NC(=O)c1ccc(N)cc1,0.168% [at 42.5 µM] (inactive),–
CCC(=O)C(=O)CC,0.0766% (inactive),–
CNc1ccc([N+](=O)[O-])cc1,1.03% (inactive),–

# Source: PubChem BioAssay (Tox21)
